# Measurements as given in the supplement of paper PMC6953052.
# Several values for one entry are separate records, joined by “and”; a condition that tells them apart may be missing. Identical values can stand only once. ± gives the standard deviation of the averaged measurements. In all, about 1,700 compounds were measured (“fraction of GFP-LC3-positive cells (≥5 vesicles/cell)”: median about 0.43, highest 2% from about 0.81 on). Only a selection was taken, and the highest values are over-represented in it overall.
# System: CbCln3 Δex7/8/Δex7/8 GFP-LC3 cerebellar neuronal cells
# Test: fraction of GFP-LC3-positive cells (≥5 vesicles/cell); higher = more autophagosome accumulation
# Method in brief: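 In 384-well plates at 2 × 10^3 cells per well, GFP-LC3-expressing wild-type or mutant CbCln3 cerebellar cells took ~50 nL of compound in DMSO by pin transfer, in duplicate, for 24 h at 33 °C. Staining with Hoechst 33342 and LysoTracker Red over the final 30 min preceded fixation in 3.2% PFA and imaging of three fields per well at 10×. CellProfiler then counted GFP-LC3 vesicles in each cell, and out-of-focus images were dropped before the fraction of cells with 5 or more vesicles was averaged over duplicates.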
row,Compound,fraction of GFP-LC3-positive cells
1,CC/C=C\C/C=C\C/C=C\CCCCCCCCCCCC(=O)O [Docosatrienoic acid (22:3 n-3)],0.541
2,CC/C=C\C/C=C\C/C=C\CCCCCCCCCCCC(=O)O [Docosatrienoic acid (22:3 N-3)],0.466
3,CC/C=C\C/C=C\C/C=C\CCCCCCCCCCCC(=O)O,0.417
4,CC[N+](C)(C)c1cccc(O)c1.[Cl-] [Edrophonium chloride],0.407
5,CC(C)NNC(=O)c1ccncc1.O=P(O)(O)O [Iproniazide phosphate],0.489
6,CNCCCN1c2ccccc2CCc2ccccc21.Cl [Desipramine hydrochloride],0.486
7,CN(C)CCOC(C)(c1ccccc1)c1ccccn1.O=C(O)CCC(=O)O (stereo unspecified) [Doxylamine succinate],0.314
8,O=C(NCC1CCCCN1)c1cc(OCC(F)(F)F)ccc1OCC(F)(F)F (stereo unspecified),0.524
9,c1ccc2[nH]c(-c3cscn3)nc2c1 [Tiabendazole],0.326
10,CC[C@H]1[C@@H]2C=C[C@@H]3[C@H]4C/C=C\C(=O)NCCC[C@@H]5NC(=O)C(=C5O)C(=O)CC[C@@H]4C[C@@H]3[C@H]2C[C@H]1C [Ikarugamyin],0.921
11,CCCCCCCC/C=C\CCCCCCCC(=O)NCCc1ccc(O)c(O)c1 [Oleoyl dopamine],0.611
12,CCCCC/C=C\C=C\C(O)CCCCCCCC(=O)O (racemic),0.29
13,CCOC(=O)[C@H](CCc1ccccc1)N[C@@H](C)C(=O)N1CCC[C@H]1C(=O)O.O=C(O)/C=C\C(=O)O [Enalapril maleate],0.395
14,"CCCCC[C@H](O)/C=C/C=C/C=C/[C@H](O)C/C=C\CCCC(=O)O [8(R),15(S)-DiHETE all trans]",0.298
15,CC[N+](CC)(CC)CCC(O)(c1ccccc1)C1CCCCC1.[Cl-] (stereo unspecified) [Tridihexethyl chloride],0.44
16,CCCCCCCCCCCCCCCCOC[C@H](COP(=O)([O-])OCC[N+](C)(C)C)OC(=O)NC,0.4228 ± 0.0025
17,NC(=O)N/N=C/c1ccc([N+](=O)[O-])o1 [Nitrofural],0.493
18,CCC1NC(=O)c2cc(S(N)(=O)=O)c(Cl)cc2N1 (stereo unspecified) [Quinethazone],0.417
19,CN(C)CCCSC(=N)N.Cl.Cl [Dimaprit dihydrochloride],0.45
20,Nc1nc(=O)[nH]cc1F [Flucytosine],0.296
21,Cl.Clc1ccccc1CN1CCc2sccc2C1 [Ticlopidine hydrochloride],0.403

row,Compound,fraction of GFP-LC3-positive cells
1,CN[C@H]1CC[C@@H](c2ccc(Cl)c(Cl)c2)c2ccccc21 [Sertraline],0.311
2,Oc1ccc(-c2nc(-c3ccc(F)cc3)c(-c3ccncc3)[nH]2)cc1,0.524 and 0.566
3,N=C(N)NCCC[C@H](NC(=O)[C@@H]1CCCN1C(=O)[C@H](N)Cc1ccccc1)C(=O)CCl,0.502
4,CCCC[C@@H](C=O)NC(=O)[C@H](CC(C)C)NC(=O)[C@H](CC(C)C)NC(C)=O,0.93
5,CSCC[C@@H](C=O)NC(=O)[C@H](CC(C)C)NC(=O)[C@H](CC(C)C)NC(C)=O,0.448
6,CC(=O)N[C@@H](CC(C)C)C(=O)N[C@@H](CC(C)C)C(=O)N[C@H](C=O)CCCNC(=N)N [Leupeptin],0.392
7,CCOC(=O)/N=c1/c[n+](N2CCOCC2)[n-]o1 [Molsidomine],0.473
8,CCC[C@@H]1C[C@@H](C(=O)N[C@@H]([C@H]2O[C@H](SC)[C@H](O)[C@@H](O)[C@@H]2O)[C@@H](C)O)N(C)C1.Cl [Lincomycin hydrochloride],0.505
9,CS(=O)(=O)c1ccc([C@@H](O)[C@@H](CF)NC(=O)C(Cl)Cl)cc1 [Florfenicol],0.355
10,CN(C)c1ccc(/C=C2\C(=O)Nc3ccccc32)cc1,0.441 and 0.394
11,COC(=O)Nc1nc2cc(C(=O)c3cccs3)ccc2[nH]1 [nocodazole],0.612
12,COC(=O)Nc1nc2cc(C(=O)c3cccs3)ccc2[nH]1 [Nocodazole],0.916
13,CC(C(=O)O)c1ccc(C(=O)c2cccs2)cc1 (stereo unspecified) [Suprofen],0.46
14,COC(=O)Nc1nc2cc(C(=O)c3ccccc3)ccc2[nH]1 [Mebendazole],0.9
15,O=C(O)c1ccc2nc(-c3ccccc3)c(-c3ccccc3)nc2c1,0.507
16,CC(C(=O)O)c1cccc(C(=O)c2ccccc2)c1 (stereo unspecified) [Ketoprofen],0.499
17,Cc1cc(C2CCCCC2)n(O)c(=O)c1.NCCO [Ciclopirox ethanolamine],0.809
18,Cc1cc(=O)n(-c2ccccc2)n1C [Antipyrine],0.36
19,CC(C)COCC(CN(Cc1ccccc1)c1ccccc1)N1CCCC1 (stereo unspecified),0.621
20,CCCCC[C@H](O)/C=C/C=C\C/C=C\C/C=C\CCCC(=O)O,0.405 ± 0.089
